TGFb SMAD3 inh – TGF-b pathway inhibition. AID 588855. Potency, µM (highest dose often 46.1 µM), without a hit: top-dose activity, negative = inhibition, actives largely listed as inhibitors. HepG2 CAGA-GFP TGF-b/SMAD3 reporter, GFP fluorescence, 18 h; TGF-beta stimulated, 500 pg/mL final. 410,000 tested, 1.2% active; note: % is set by controls: 0 for no effect and ±100 for the full control effect; nearly all actives have a fitted effect of over 65% in size
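Per well, imaged GFP fluorescence of HEPG2 CAGA-GFP cells gives the signal; cells get compound, then TGF-beta (500 pg/mL final), 18 h at 37 degrees C; %Activity versus -TGF-beta and +DMSO controls.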
Nrf2 inh – Nrf2 pathway inhibition; 360,000 tested, 2.1% active; A549 ARE-Fluc reporter, luciferase luminescence, 18-24 h; Potency, µM (doses to about 46 µM), without a hit: at the top dose activity change, negative = inhibition, usual class: inhibitors; note: % is set by controls: 0 for no effect and ±100 for the full control effect; nearly all actives have a fitted effect of over 60% in size
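In this cell-based qHTS, ARE-driven firefly luciferase in A549 cells reports Nrf2 activity; the luminescent signal after BugLite lysis is the measured value, with a prior CellTiter-Fluor read for cell health.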
HepG2 tox – HepG2 cytotoxicity, counter-screen for TGF-b inhibitors; HepG2 CAGA-GFP viability, ATP luminescence, 18 h; Potency, µM (highest dose often 46.1 µM), for the others: at the highest dose activity change, negative = cytotoxicity, usual class: cytotoxic; 410,000 tested, 0.76% active
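HepG2 CAGA-GFP cells (1000/well, DMEM with 1% FBS) received compound, then TGF-beta at 500 pg/mL final, and were incubated 18 hours at 37 degrees C. Viability was read by CellTiter-Glo luminescence. Media-only wells were set as complete cell-killing and DMSO as no toxicity.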
Nrf2 activator – activators of Nrf2 (ARE) signaling | 410,000 tested, 0.31% active | AREc32 ARE-luciferase reporter (MCF7-derived line), luminescence, 24 h | Potency, µM (titrated, usually from 46.1 µM), for the others: top-dose activation, most hits filed as activators; note: % of control where 0% means no effect; nearly all actives have a fitted effect of over 65% in size
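ARE activation measured as luciferase luminescence (Steady-Glo, 30 min RT) in AREc32_Fluc cells after 24 hr compound exposure at 37 deg C, 5% CO2; cells seeded overnight at 1000/well in OPTI-MEM, 5% FBS.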
A549 tox – counter-screen for Nrf2 inhibitors: cytotoxicity in A549 cells; 390,000 tested, 0.16% active; A549 ARE-Fluc cells, CellTiter-Fluor viability, 18-24 h; Potency, µM (titrated, usually from 46 µM), without a hit: top-dose activity change, negative = cytotoxicity, most hits filed as inhibitors; note: % is set by controls: 0 for no effect and ±100 for the full control effect
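A549 ARE-Fluc cells in 5% FBS OPTI-MEM, 5000 cells/well, rested 2 h then exposed to compounds in concentration-response for 18-24 h at 37 °C. Viability by CellTiter-Fluor fluorescence (Ex 405/Em 525) after 30 min; luciferase luminescence (BugLite, 15 min, RT) read afterwards.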
Active calls of the source: *; ? = inconclusive; . = not tested or not shown; ! = a repeat was not active. In the library only some 3.6% were active in any assay of this set; here they are far more common. Calls come from the whole dose curve; as a rule, active = well fitted curve in the direction sought with a large enough effect; inconclusive = small, poorly fitted or top-dose-only effect, or another doubt; inactive = no such curve, though single readings can be large; an effect the other way counts as inactive or inconclusive. Potency is the fitted concentration of half-maximal effect.

SMILES	TGFb SMAD3 inh	Nrf2 inh	HepG2 tox	Nrf2 activator	A549 tox
COc1cccc(NC(=O)/C(C#N)=C\c2cn(Cc3ccc(Cl)cc3)c3ccccc23)c1	11µM*	?	-11%	0%	-21%
COc1ccccc1NS(=O)(=O)c1ccc2oc(SC)nc2c1	-4%	21µM*	-2%	4%	1%
CCc1ccc(Nc2cnn(-c3nc4ccccc4s3)c(=O)c2Cl)cc1	?	-12%	10%	3%	?
CCOc1ccc(NS(=O)(=O)c2ccc(NC(=O)c3ccccn3)cc2)cc1	-8%	15µM*	-7%	-1%	-11%
O=C(N/N=C/c1cn(Cc2ccccc2)c2ccccc12)c1cc(O)cc(O)c1	1%	2%	-17%	4%	5%
CCOC(=O)c1c(C)[nH]c(C)c1C(=O)COC(=O)/C=C/c1cccc(Cl)c1	?	-3%	-1%	16%	-4%
O=C(Nc1ccccc1)N1N=C(c2cccs2)CC1c1cccs1 (configuration not stated)	0%	23µM*	-9%	2%	-8%
Cc1cccc(Cn2c(NCCO)nc3c2c(=O)n(C)c(=O)n3C)c1	-21%	4.1µM*	-2%	0%	-19%
Cc1ccc(NC(=O)C(OC(=O)c2ccc(NC(N)=O)cc2)c2ccccc2)cc1Cl (configuration not stated)	?	?	13µM*	0%	-2%
C/C(N)=C(/C#N)C(=O)CSc1nnc(SCc2ccc(Cl)cc2)s1	-3%	21µM*	-6%	6%	-15%
Cc1c(C(C)C)c(=O)n(-c2ccc(S(=O)(=O)N3CCOCC3)cc2)n1C	4%	?	-24%	0%	1%
O=C(NCCc1ccc(C(F)(F)F)cc1)C1CC(=O)N(Cc2ccccc2)C1 (configuration not stated)	-22%	?	-1%	0%	2%
Cc1ccc(-c2noc(CSc3nnc(C)n3-c3ccc(C)c(C)c3)n2)cc1	?	16µM*	-53%	5%	-12%
COc1ccc(CCNC(=O)c2ccc(Cl)c(S(=O)(=O)N(C)c3ccccc3)c2)cc1	-22%	18µM*	-15%	0%	-24%
CCN(CC)S(=O)(=O)c1ccc(N2CCN(c3ccccc3O)CC2)nc1	-17%	18µM*	1%	2%	-1%
COc1ccccc1/C=C(\C#N)C(=O)Nc1ccc(S(N)(=O)=O)cc1	-4%	-5%	-6%	5%	8%
OCCN1CCN(CC(O)COc2ccc(C34CC5CC(CC(C5)C3)C4)cc2)CC1 (configuration not stated)	?	15%	16µM*	-2%	-10%
Cc1nc2ccc(NS(=O)(=O)c3c(F)cc(F)cc3Br)cc2s1	?	21µM*	-22%	0%	-1%
CCOC(=O)NCN1C(=O)C2C3C=CC(C3)C2C1=O (configuration not stated)	-9%	20%	5%	0%	-1%
Cn1c(=O)c2c(nc(NCCO)n2CCCc2ccccc2)n(C)c1=O	-24%	21µM*	-16%	1%	0%
O=C(NC(=S)N(Cc1ccccc1)Cc1ccccc1)c1ccccc1F	?	12µM*	-7%	7%	-19%
Cc1oc(-c2ccccc2Cl)nc1CS(=O)CC(=O)N1CCN(c2cccc(C(F)(F)F)c2)CC1 (configuration not stated)	11µM*	.	-105%	-5%	6%
CCc1ccc(NC(=O)CSc2ccc(-c3ccccn3)nn2)cc1	?	21µM*	-6%	6%	?
CC(=O)N1c2ccc(S(=O)(=O)Nc3ccc(C)c(C)c3)cc2CC1C (configuration not stated)	.	10µM*	.	.	?
O=C(COC(=O)c1ccccc1)Nc1ncc([N+](=O)[O-])s1	-24%	-2%	-9%	3%	?
SMILES	TGFb SMAD3 inh	Nrf2 inh	HepG2 tox	Nrf2 activator	A549 tox
CC(=O)OCC(=O)C1(O)CCC2C3CC(F)C4=CC(=O)CCC4(C)C3C(=O)CC21C (configuration not stated)	17%	-27%	-1%	0%	-3%
COc1ccc(-c2nc3c(c(=O)[nH]c(=O)n3Cc3ccccc3)n2Cc2ccccc2)cc1	?	15µM*	-13%	0%	-15%
COc1ccc(N2CCN(C(=O)c3[nH]c4ccc(OC)cc4c3C)CC2)cc1	0%	-16%	-3%	0%	-4%
Cc1[nH]nc2c1C(c1ccc(-c3ccc(Cl)cc3)o1)C(C#N)=C(N)O2 (configuration not stated)	?	20%	-84%	16µM*	-10%
COc1ccc(-c2sc(NC(=O)c3ccc(C)cc3)nc2-c2ccc([N+](=O)[O-])cc2)cc1	0%	4%	-32%	-1%	-3%
COc1ccc(CC(=O)NNc2ncnc3c2cnn3C)cc1OC	3%	-10%	-7%	0%	9%
Cc1nnc(Cc2ccccc2)c2n[nH]c(C)c12	-4%	.	-14%	-1%	.
CCCCNC(=O)C1=C(N)C(C(=O)Nc2ccc(C)c(S(=O)(=O)N3CCCCC3)c2)SC1=Nc1ccc(C)cc1C (configuration not stated)	-28%	?	-46%	4%	-15%
Cc1ccc2nc(N(CCCN(C)C)C(=O)c3ccc(Br)s3)sc2c1	?	0%	13µM*!	0%	16%
CC1CCN(S(=O)(=O)c2cn(CC(=O)Nc3cccc(C(F)(F)F)c3)c(=O)c3ccccc23)CC1	13µM*	?	-32%	-1%	-14%
Cc1ccccc1N1CCN(Cc2c[nH]c3ccccc23)CC1	?	20%	10µM*	20%	-9%
O=C(Cc1cccc2ccccc12)NCC(=O)Nc1ccccc1F	4%	-15%	3%	2%	0%
O=C(Nc1ccc(Cl)cc1)c1cc(-c2cccs2)on1	-16%	2%	-15%	1%	0%
COC(=O)C1=C(C)N(Cc2ccccc2)C(=NCC2CC2)N[C@H]1c1ccccc1	?	-1%	-33%	-2%	-12%
COCCN(Cc1cc2c(C)cc(C)cc2nc1Cl)C(=O)c1ccccc1F	?	18µM*	-7%	-1%	?

Screening results from PubChem.
